40 compounds from PubChem BioAssay (NCI) can be followed below.

Structures are written as SMILES. The panel holds about 83,000 compounds, 20% with a hit somewhere; the sample as a whole holds those more often.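 Cell lines were cultured in 96-well plates, exposed to a single compound concentration, and assessed for percent growth 48 hours later.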 Active and inactive are the calls of the source. How the source made its calls: active means growth percent below 10; inactive means the rest.

The first experiment relates to SF-295 CNS. Nature of the experiment: NCI-60 one-dose screen, 48 h (100 = growth as untreated, 0 = no growth, -100 = all killed). As to conditions: 10 µM unless noted.
For `CC(=O)c1cc(O)c2ccccc2c1O`, the growth was 108% (inactive).
With `CC[C@]12C=CCN3CC[C@@]4(c5cc(NC(=O)CCC(=O)OCc6cn(Cc7ccc(F)cc7)nn6)c(OC)cc5N(C)[C@H]4[C@@](O)(C(=O)OC)[C@@H]1OC(C)=O)[C@@H]32`, the growth is 103% (inactive).
`Cc1nn(-c2ccccc2)c(Oc2ccccn2)c1-c1nc2ccccc2s1`: the growth was 115% (inactive).
Consider `O=C(Cn1c2c(c3ccccc31)CCCC2)Nc1ccc(-c2nc3ccccc3s2)cc1`, for which the growth was 103% (inactive).
With `N#Cc1c(N)nnn1Cc1cc(=O)oc2c1ccc1ccccc12`, the growth was 109% (inactive).
Turning to `O=C1N[C@@H]2NC(=[N+]3CCOCC3)N[C@@H]2N1`, the growth was 99.9% (inactive).
Take `CCN1C(=O)N(CC)C2C1NN=c1s/c(=C\c3ccc(Cl)cc3Cl)c(=O)n12` (configuration not stated): the growth is 12.8% (inactive).
In the case of `CC1=C(Nc2ccc(N3CCN(C)CC3)cc2)C(=O)c2cncnc2C1=O`, the growth is 103% (inactive).
Take `O=c1oc2ccccc2cc1C1=NN=C(SCc2ccccc2)SC1`: the growth is 98.9% (inactive).
`O=C(O)CNC1=C(Cl)C(=O)c2ccccc2C1=O`: the growth is 92.1% (inactive).
For the compound `N#CC1=C(c2ccc(Cl)cc2)Nc2c(c(-c3ccc(Cl)cc3)nn2-c2ccccc2)C12C(=O)Nc1ccc(Cl)cc12` (configuration not stated), the growth is 23.2% (inactive).
Still for that read-out and setting: to `C=C(C)[C@@H]1CC[C@]2(C(=O)O)CC[C@]3(C)[C@H](CC[C@@H]4[C@@]5(C)C[C@@H](Cc6cn(CCO[C@@H]7O[C@H](COC(C)=O)[C@H](OC(C)=O)[C@H](OC(C)=O)[C@H]7OC(C)=O)nn6)[C@H](O)C(C)(C)[C@@H]5CC[C@]43C)[C@@H]12` belongs 76.7% (inactive).
For the compound `Cc1ccc(NC(=S)NNC(=S)NNc2ccccc2)cc1C`, the growth was 109% (inactive).
Regarding `CCC(C)N(c1ccc(Cl)cc1)c1nc(-c2ccc(Br)cc2)cs1` (configuration not stated), the growth is 105% (inactive).
`c1ccc(CNc2c3ccccc3nc3ccccc23)cc1`: the growth was 37.6% (inactive).
On the same count and under the same terms, under `C=C(C)[C@@H]1CC[C@]2(C(=O)NCC#CCN3CCN(C)CC3)CC[C@]3(C)[C@H](CC[C@@H]4[C@@](C)(CCC#N)[C@H](C(=C)C)CC[C@]43C)[C@@H]12` stands 94.2% (inactive); under `O=C1C(Cl)=C(Nc2ccc(O)cc2)C(=O)N1Cc1ccc(Cl)cc1`, 97.4% (inactive); under `O=Cc1ccc([N+](=O)[O-])s1`, 107% (inactive).
Take `COc1cc(/C=C\c2cc(/C=C\c3ccc(O)c(OC)c3)n(C(=O)COc3ccc(Cl)cc3Cl)n2)ccc1O`: the growth is 23.1% (inactive).
With `CC1(c2ccccc2O)NN=C(/N=C/c2cccc([N+](=O)[O-])c2)N1C(Cc1c[nH]c2ccccc12)C(=O)O` (configuration not stated), the growth was 107% (inactive).
`COC(=O)CNC(=O)[C@H](Cc1ccccc1)NCc1ccncc1`: the growth is 99% (inactive).
The same measure, in the same setting: to `O=C(Nc1cccnc1Nc1ccc(F)cc1)c1cn(Cc2cccc(Oc3ccccc3)c2)nn1` belongs 67.7% (inactive).
Regarding `COc1ccc(-c2cn(-c3cc(OC)c(OC)c(OC)c3)c(=O)n2C(C)=O)cc1`, the growth was 78.6% (inactive).
`COc1ccc(-c2nnc3n(C)c(=O)c4ccccc4n23)cc1N`: the growth is 10.7% (inactive).
For `CCN(CC)c1ccc(/C=C/C(=O)c2ccc(Nc3nc(Nc4ccccc4)nc(Nc4ccccc4)n3)cc2)cc1`, the growth is 1.72% (active).
As for `COP(=O)(OC)C(C)(C)CC(=O)CC(C#N)(C#N)C(C#N)C#N`, the growth was 101% (inactive).
For `N#CC1CCc2c(c(-c3cn[nH]c3C(F)(F)F)nc3c(F)cc4[nH]ncc4c23)C1` (configuration not stated), the growth was 73.8% (inactive).

The subject of another experiment is SF-539 CNS. The description is as above. To be noted: 10 µM unless noted.
As for `C=C(C)[C@@H]1CC[C@]2(C(=O)NCCNCCN)CC[C@]3(C)[C@H](CC[C@@H]4[C@@]5(C)C/C(=C/c6ccncc6)C(=O)C(C)(C)[C@@H]5CC[C@]43C)[C@@H]12`, the growth was 95.1% (inactive).
For the compound `CS(=O)(=O)C1=CN(CCO)C(=O)N2CCCN=C12`, the growth was 102% (inactive).
The same measure, in the same setting: under `Cc1ccc(Sc2nnc(/N=C3\C(=O)Nc4ccccc43)s2)cc1` stands 101% (inactive); under `CCOc1nc(-c2ccccc2)cc2c(O)c(C(=O)NN)[nH]c(=O)c12`, 96.9% (inactive).
Consider `O=C1Nc2ccc(Br)cc2/C1=N/c1n[nH]c(=S)s1`, for which the growth is 99.7% (inactive).
Regarding `CCCCCCCCCCCCCCCC(N)c1ccccc1` (configuration not stated), the growth is 88.4% (inactive).
The same measure, in the same setting: under `CCc1n(Cc2ccc3ccccc3c2)cc[n+]1Cc1ccc2ccccc2c1` stands 12.6% (inactive); under `Cc1ccc(-c2nc(N3CCNCC3)c3oc(-c4ccccc4)nc3n2)cc1`, -91% (active); under `O=C(OCc1ccc2cccc(O)c2n1)N1CCN(C(=O)c2cc3cc(F)ccc3[nH]2)CC1`, -98.3% (active).
On to `CN1CCN(Cc2ccc(NC(=O)c3cncc(C#Cc4cnc(N)c5ccccc45)c3)cc2C(F)(F)F)CC1`, for which the growth is -97.8% (active).
On the same count and under the same terms, under `CO/N=C(/C)c1ccc(NC(=O)CSc2nnc(-c3ccncc3)n2-c2ccccc2)cc1` stands -31.2% (active); under `CC(=O)OC[C@]12CCC(C)(C)C[C@H]1[C@@]1(O)[C@H](O)C[C@@H]3[C@@]4(C)CCCNC(C)(C)[C@@H]4CC[C@@]3(C)[C@]1(C)CC2`, 103% (inactive); under `COc1cc(-n2cc(-c3cc(O)c(C/C=C(\C)CCC=C(C)C)c(O)c3)nn2)cc2c1O[C@]1(C)CC[C@@H](O)C(C)(C)[C@H]1C2`, -40.4% (active).
On the same count and under the same terms, under `CC(=O)c1cc(O)c2ccccc2c1O` stands 97.5% (inactive); under `CC[C@]12C=CCN3CC[C@@]4(c5cc(NC(=O)CCC(=O)OCc6cn(Cc7ccc(F)cc7)nn6)c(OC)cc5N(C)[C@H]4[C@@](O)(C(=O)OC)[C@@H]1OC(C)=O)[C@@H]32`, 96.9% (inactive).
`Cc1nn(-c2ccccc2)c(Oc2ccccn2)c1-c1nc2ccccc2s1`: the growth is 108% (inactive).
On the same count and under the same terms, under `O=C(Cn1c2c(c3ccccc31)CCCC2)Nc1ccc(-c2nc3ccccc3s2)cc1` stands 102% (inactive).
Consider `N#Cc1c(N)nnn1Cc1cc(=O)oc2c1ccc1ccccc12`, for which the growth was 113% (inactive).
For `O=C1N[C@@H]2NC(=[N+]3CCOCC3)N[C@@H]2N1`, the growth is 98.2% (inactive).
For `CCN1C(=O)N(CC)C2C1NN=c1s/c(=C\c3ccc(Cl)cc3Cl)c(=O)n12` (configuration not stated), the growth is -12.6% (active).
On to `CC1=C(Nc2ccc(N3CCN(C)CC3)cc2)C(=O)c2cncnc2C1=O`, for which the growth was 94.5% (inactive).
Regarding `O=c1oc2ccccc2cc1C1=NN=C(SCc2ccccc2)SC1`, the growth is 96.5% (inactive).
Consider `O=C(O)CNC1=C(Cl)C(=O)c2ccccc2C1=O`, for which the growth was 123% (inactive).
As for `N#CC1=C(c2ccc(Cl)cc2)Nc2c(c(-c3ccc(Cl)cc3)nn2-c2ccccc2)C12C(=O)Nc1ccc(Cl)cc12` (configuration not stated), the growth is 74.2% (inactive).
On to `C=C(C)[C@@H]1CC[C@]2(C(=O)O)CC[C@]3(C)[C@H](CC[C@@H]4[C@@]5(C)C[C@@H](Cc6cn(CCO[C@@H]7O[C@H](COC(C)=O)[C@H](OC(C)=O)[C@H](OC(C)=O)[C@H]7OC(C)=O)nn6)[C@H](O)C(C)(C)[C@@H]5CC[C@]43C)[C@@H]12`, for which the growth is 79.3% (inactive).
With `Cc1ccc(NC(=S)NNC(=S)NNc2ccccc2)cc1C`, the growth is 103% (inactive).
For the compound `CCC(C)N(c1ccc(Cl)cc1)c1nc(-c2ccc(Br)cc2)cs1` (configuration not stated), the growth is 101% (inactive).
Take `c1ccc(CNc2c3ccccc3nc3ccccc23)cc1`: the growth was 24% (inactive).
In the case of `C=C(C)[C@@H]1CC[C@]2(C(=O)NCC#CCN3CCN(C)CC3)CC[C@]3(C)[C@H](CC[C@@H]4[C@@](C)(CCC#N)[C@H](C(=C)C)CC[C@]43C)[C@@H]12`, the growth is 66% (inactive).
As to `O=C1C(Cl)=C(Nc2ccc(O)cc2)C(=O)N1Cc1ccc(Cl)cc1`, the growth was 65% (inactive).
As for `O=Cc1ccc([N+](=O)[O-])s1`, the growth was 86.5% (inactive).
The same measure, in the same setting: under `COc1cc(/C=C\c2cc(/C=C\c3ccc(O)c(OC)c3)n(C(=O)COc3ccc(Cl)cc3Cl)n2)ccc1O` stands 8.64% (active).
Still for that read-out and setting: under `CC1(c2ccccc2O)NN=C(/N=C/c2cccc([N+](=O)[O-])c2)N1C(Cc1c[nH]c2ccccc12)C(=O)O` (configuration not stated) stands 99.4% (inactive); under `COC(=O)CNC(=O)[C@H](Cc1ccccc1)NCc1ccncc1`, 102% (inactive); under `O=C(Nc1cccnc1Nc1ccc(F)cc1)c1cn(Cc2cccc(Oc3ccccc3)c2)nn1`, 63.7% (inactive).
Consider `COc1ccc(-c2cn(-c3cc(OC)c(OC)c(OC)c3)c(=O)n2C(C)=O)cc1`, for which the growth was 97% (inactive).
Regarding `COc1ccc(-c2nnc3n(C)c(=O)c4ccccc4n23)cc1N`, the growth is -5.87% (active).
Same read-out and setting: to `CCN(CC)c1ccc(/C=C/C(=O)c2ccc(Nc3nc(Nc4ccccc4)nc(Nc4ccccc4)n3)cc2)cc1` belongs 61.2% (inactive); to `COP(=O)(OC)C(C)(C)CC(=O)CC(C#N)(C#N)C(C#N)C#N`, 102% (inactive); to `N#CC1CCc2c(c(-c3cn[nH]c3C(F)(F)F)nc3c(F)cc4[nH]ncc4c23)C1` (configuration not stated), 20.4% (inactive).
